# Tb PYK inh = qHTS of Trypanosoma Brucei Inhibitors; pyruvate kinase (Trypanosoma brucei), Q57TT1; TbPYK enzyme, Kinase-Glo Plus ATP luminescence, 45 min; Potency, µM (series often up to 76.8 µM), for inactives: at the highest dose activity, negative = inhibition, hits mostly inhibitors; hit rate 0.12% among 410,000; further: potency means the concentration at half of the fitted maximal effect; on the % scale 0 is the no-effect control and ±100 the full control effect; nearly all actives have a fitted effect of over 50% in size
#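 Readout: single end-point luminescence (Kinase-Glo Plus, 10 min). Reaction conditions were TbPYK/substrate plus 130 uM ADP, 45 min at RT, pH 7.2 TEA buffer. No-enzyme wells served as controls, and data were normalized before concentration-response fitting.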
# CHX counter = Cycloheximide Counterscreen for Small Molecule Inhibitors of Shiga Toxin; cell reporter, cycloheximide protein synthesis inhibition counterscreen; max response, %; hit rate 12% among 300,000; AID 2314, 2010; in the data active means max response mostly above about 13%, no sharp cut-off; inactive means mostly below about 14%; further: read at 38.3 µM for the half of the compounds with a filed dose; 0% is about no effect
# RE007 growth inh = qHTS Assay for Inhibitors of the HIV-1 protein Vpr. hit rate 0.21% among 360,000. Potency, µM (series often up to 92.2 µM), for the others: at the highest dose activity change, negative = less growth, usual class: inhibitors. AID 651644, 2012. S. pombe RE007 Vpr strain, BacTiter-Glo ATP luminescence, 24 h; active means well fitted falling curve with a large enough effect; inconclusive means small, poorly fitted or top-dose-only effect; inactive means no such curve, though single readings can be large or run the other way; further: potency means the concentration at half of the fitted maximal effect; on the % scale 0 is the no-effect control and ±100 the full control effect; nearly all actives have a fitted effect of over 50% in size
#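 Fission yeast RE007 carrying one integrated HIV-1 vpr copy, seeded at OD 0.01 in PMG+AL medium with 23 nL pinned compound. Grown 24 h at 30 degrees; viability read by BacTiter-Glo luminescence after 5 min.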
# Shiga toxin inh = A qHTS for Small Molecule Inhibitors of Shiga Toxin; Vero cells, Shiga toxin protein synthesis inhibition reporter; inhibition, % at 38.7 µM; hit rate 9.2% among 290,000; in the data active means inhibition mostly above about 28%, no sharp cut-off; inactive means mostly below about 43%; further: 0% is about no effect
# Giardia FBPA inh-1 = qHTS Assay for Inhibitors of Fructose-1,6-bisphosphate Aldolase from Giardia Lamblia. hit rate 0.71% among 290,000. purified Giardia FBPA. Potency, µM (series often up to 59.6 µM), without a hit: at the highest dose activity, negative = inhibition, hits mostly inhibitors. A8B2U2. AID 2451, 2010; further: potency means the concentration at half of the fitted maximal effect; on the % scale 0 is the no-effect control and ±100 the full control effect; nearly all actives have a fitted effect of over 55% in size
# Target sequence (A8B2U2 whole entry, looked up): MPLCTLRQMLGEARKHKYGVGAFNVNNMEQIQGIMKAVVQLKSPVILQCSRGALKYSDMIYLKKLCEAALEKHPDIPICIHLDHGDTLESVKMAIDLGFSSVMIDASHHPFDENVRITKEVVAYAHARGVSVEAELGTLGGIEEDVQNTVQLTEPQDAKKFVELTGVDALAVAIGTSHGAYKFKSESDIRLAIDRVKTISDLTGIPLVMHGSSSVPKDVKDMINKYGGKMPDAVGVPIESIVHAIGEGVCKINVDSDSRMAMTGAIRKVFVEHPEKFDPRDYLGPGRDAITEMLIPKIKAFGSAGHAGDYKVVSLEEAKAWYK
#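 Giardia FBPA (40 nM reagent) was preincubated 10 min at RT with compound (up to 57.5 uM final), then substrate plus GAPDH/TPI/NAD/arsenate coupling system with diaphorase/resazurin was added; resorufin fluorescence (525/598 nm) was read after 20 min.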
# LmPK inhibitor = qHTS Assay for Inhibitors of Leishmania Mexicana Pyruvate Kinase (LmPK). Q27686. purified LmPK, Kinase-Glo ATP luminescence, 1 h. Potency, µM (titrated, usually from 57.5 µM), inactives show at the top dose activity change, negative = inhibition, actives largely listed as inhibitors. hit rate 0.37% among 290,000. AID 1721, 2009; further: potency means the concentration at half of the fitted maximal effect; on the % scale 0 is the no-effect control and ±100 the full control effect
#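 Purified LmPK (0.1 nM) with 0.5 mM PEP and 0.1 mM ADP in imidazole buffer pH 7.2 with MgCl2/KCl, 1 h at room temperature. ATP formed was read by luciferase luminescence and normalized to no-enzyme and uninhibited controls.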
# Giardia growth = qHTS Assay for Inhibitors of Fructose-1,6-bisphosphate Aldolase from Giardia Lamblia: Giardia lamblia growth inhibition; Giardia lamblia trophozoite growth inhibition; AID 2785, 2010; shares compounds with Giardia FBPA inh-1; hit rate 5% among 1,500; Potency, µM (titrated, usually from 57.5 µM), for inactives: top-dose activity change, negative = inhibition, most hits filed as inhibitors;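 further: potency means the concentration at half of the fitted maximal effect; trophozoites exposed to compound for 48 h at 37 °C; on the % scale 0 is the no-effect control and ±100 the full control effect; nearly all actives have a fitted effect of over 70% in size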
# Mammal cell tox = qHTS Assay for Inhibitors of Fructose-1,6-bisphosphate Aldolase from Giardia Lamblia: Mammalian cellular toxicity; shares compounds with Giardia FBPA inh-1; mammalian cell viability counter-screen, qHTS; Potency, µM (top dose mostly 57.5 µM), without a hit: top-dose viability change, negative = toxicity, hits mostly inhibitors; hit rate 4% among 1,500;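 further: Chinese hamster ovary cells used as mammalian cytotoxicity surrogate; viability measured as cellular ATP by luminescence; potency means the concentration at half of the fitted maximal effect; compound exposure lasted 48 h before reading; on the % scale 0 is the no-effect control and ±100 the full control effect; nearly all actives have a fitted effect of over 60% in size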
# Giardia FBPA inh-2 = qHTS Assay for Inhibitors of Fructose-1,6-bisphosphate Aldolase from Giardia Lamblia: Primary screen confirmation; hit rate 5% among 1,500; Potency, µM (series often up to 57.5 µM), for the others: at the highest dose activity change, negative = inhibition, usual class: inhibitors; purified Giardia aldolase enzyme activity, qHTS; shares compounds with Giardia FBPA inh-1; AID 2787, 2010; further: potency means the concentration at half of the fitted maximal effect; on the % scale 0 is the no-effect control and ±100 the full control effect; nearly all actives have a fitted effect of over 45% in size
# Rabbit aldolase = qHTS Assay for Inhibitors of Fructose-1,6-bisphosphate Aldolase from Giardia Lamblia: Rabbit FBPA Selectivity. shares compounds with Giardia FBPA inh-1. Rabbit muscle FBPA enzyme inhibition, selectivity counter-screen. Potency, µM (highest dose often 57.5 µM), for inactives: top-dose activity, negative = inhibition, hits mostly inhibitors. hit rate 4% among 1,500. AID 2794, 2010; further: potency means the concentration at half of the fitted maximal effect; on the % scale 0 is the no-effect control and ±100 the full control effect; nearly all actives have a fitted effect of over 60% in size
# GAPDH counter = qHTS Assay for Inhibitors of Fructose-1,6-bisphosphate Aldolase from Giardia Lamblia: Coupling assay counterscreen confirmation | shares compounds with Giardia FBPA inh-1 | GAPDH coupling enzyme counterscreen, biochemical, qHTS | Potency, µM (top dose mostly 57.5 µM), for the others: at the top dose activity change, negative = inhibition, hits mostly inhibitors | hit rate 6% among 1,500 | AID 2795, 2010; further: potency means the concentration at half of the fitted maximal effect; on the % scale 0 is the no-effect control and ±100 the full control effect; nearly all actives have a fitted effect of over 55% in size
# An asterisk follows results filed as active; ? = inconclusive; . = not tested or not shown; [ ] = remark or other dose. The full list was thinned out, with hits kept by preference. Unless noted, the call rests on the fitted dose curve; in most records, active means well fitted curve in the direction sought with a large enough effect; inconclusive means small, poorly fitted or top-dose-only effect, or another doubt; inactive means no such curve, though single readings can be large; an effect the other way counts as inactive or inconclusive.
SMILES,Tb PYK inh,CHX counter,RE007 growth inh,Shiga toxin inh,Giardia FBPA inh-1,LmPK inhibitor,Giardia growth,Mammal cell tox,Giardia FBPA inh-2,Rabbit aldolase,GAPDH counter
CNCCCNC(=O)c1ccc(/C=N/O)nc1,-11%,1,7%,-7,16µM*,2%,60%,-6%,1%,8%,4%
CC(C)(C)c1ccc(C(=O)Nc2cccc3c(=O)[nH][nH]c(=O)c23)cc1,1%,56*,32%,55*,20µM*,4%,?,?,-5%,-3%,0%
NC[C@](O)(CS(=O)(=O)O)c1ccc(Cl)cc1,.,.,.,.,10%,.,.,.,.,.,.
Cc1ccc(C)c(C(O)c2ncc(-c3ccc(F)cc3)[nH]2)c1 (configuration not stated),0%,.,?,.,.,.,.,.,.,.,.
CCCOc1ccc(/C=N/n2nnnc2N)cc1OC,2%,9,15%,10,2%,-10%,.,.,.,.,.
O=C(O)Cc1sc(Nc2ccc(Cl)cc2)nc1-c1cccs1,-27%,47*,-3%,75*,18µM*,-6%,15%,-5%,3%,9%,2%
Cc1nn2c(=S)[nH]nc2[nH]c1=O,?,-3,-1%,-15,11µM*,13%,0%[10.4 µM],-7%,-7%,-6%,9%
COc1cc(C(c2c(C)[nH][nH]c2=O)c2c(C)[nH][nH]c2=O)cc([N+](=O)[O-])c1O,-1%,-3,8%,-7,16µM*,0%,-29%,-12%,5.6µM*,?,-16%
COc1ccc(-c2nc3ccccc3c(=O)o2)cc1OC,-2%,4,-20%,-5,-3%,-2%,.,.,.,.,.
CC(C)NC(=O)CC(=O)N/N=C/c1ccccc1F,7%,0,11%,-8,0%,-1%,.,.,.,.,.
N#Cc1cccc(NC(=O)CN2CCN(Cc3ccccc3)CC2)c1,2%,-2,-18%,-7,17%,1%,.,.,.,.,.
O=C(O)Cc1cc2ccccc2nc1C(=O)O,.,.,.,.,-26%,.,.,.,.,.,.
CC(=O)N1CCN(Cc2nc3cc(NC(=O)COc4cccc(C)c4)ccc3n2C)CC1,0%,-1,-10%,-12,20µM*,-1%,?,5%,-8%,11%,3%
